Most compounds without a hit are left out; they make up all but 11% or so of the library.
JMJD2A Tudor inh = inhibitors of human JMJD2A Tudor domain | Potency, µM (doses to about 114 µM), inactives show at the top dose activity change, negative = inhibition, actives largely listed as inhibitors | hit rate 4.4% among 390,000 | O75164 | AlphaScreen JMJD2A-Tudor / H3K4me3 peptide binding | AID 504339; further: on the % scale 0 is the no-effect control and ±100 the full control effect; nearly all actives have a fitted effect of over 50% in size
HP1b binding inh = blocks HP1-beta chromodomain binding to methylated histone tails; Potency, µM (doses to about 114 µM), for inactives: top-dose activity change, negative = inhibition, actives largely listed as inhibitors; hit rate 0.56% among 390,000; AlphaScreen HP1-beta / biotin-H3K9me3 peptide binding; AID 540317; further: nearly all actives have a fitted effect of over 70% in size
Target sequence (P83916 whole entry, looked up): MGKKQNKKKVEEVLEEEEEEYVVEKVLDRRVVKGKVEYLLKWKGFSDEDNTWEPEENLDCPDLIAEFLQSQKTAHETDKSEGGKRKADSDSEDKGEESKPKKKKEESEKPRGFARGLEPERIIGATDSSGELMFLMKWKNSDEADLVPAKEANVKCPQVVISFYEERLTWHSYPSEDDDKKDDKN
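Compound inhibition of the preformed complex between 50 nM HP1-beta and 50 nM biotinylated H3K9me3 peptide was read by AlphaScreen. Buffer was PBS pH 7.4 with 0.01% Tween-20. Incubations ran 30 min at room temperature, with 10 ug/mL donor/acceptor beads.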
L3MBTL1 block = L3MBTL1 (human) inhibition | Q9Y468 | AlphaScreen L3MBTL1–H3K9me1 peptide binding | Potency, µM (series often up to 57.1 µM), for the others: top-dose activity, negative = inhibition, most hits filed as inhibitors | hit rate 0.66% among 230,000 | AID 485360; further: on the % scale 0 is the no-effect control and ±100 the full control effect; nearly all actives have a fitted effect of over 60% in size
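AlphaScreen assay: L3MBTL1 (50 nM final) was preincubated 30 min at room temperature with biotinylated H3(1-15)K9me1 peptide (75 nM final), then 30 min with library compounds; streptavidin donor and nickel chelate acceptor beads (10 ug/mL final) added, 30 min dark.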
G9a inh = blocks human histone lysine methyltransferase G9a; Q96KQ7; G9a H3K9 monomethylation, AlphaScreen, 2 h; Potency, µM (titrated, usually from 102 µM), for inactives: at the top dose activity, negative = inhibition, most hits filed as inhibitors; hit rate 8.8% among 350,000; AID 504332; further: on the % scale 0 is the no-effect control and ±100 the full control effect; nearly all actives have a fitted effect of over 75% in size
Target sequence (Q96KQ7 913-1193 limits assumed): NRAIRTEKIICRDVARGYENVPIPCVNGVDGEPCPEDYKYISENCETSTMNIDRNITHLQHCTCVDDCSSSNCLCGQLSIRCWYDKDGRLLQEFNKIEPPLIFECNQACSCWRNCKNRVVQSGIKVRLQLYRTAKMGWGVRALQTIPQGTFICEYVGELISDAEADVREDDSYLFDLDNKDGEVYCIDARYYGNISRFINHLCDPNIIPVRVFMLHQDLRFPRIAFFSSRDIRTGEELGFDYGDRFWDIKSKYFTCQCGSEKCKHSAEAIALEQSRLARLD
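AlphaScreen read-out: biotin-H3K9 peptide (500 nM) methylation by 20 nM enzyme with 20 uM SAM, 2 h at room temperature after 15 min compound preincubation; anti-monomethyl H3K9 antibody plus donor/acceptor beads, 10 min dark.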
BAZ2B inh = BAZ2B (human) inhibition; Q9UIF8; AlphaScreen BAZ2B-H3K14Ac peptide displacement; Potency, µM (top dose mostly 114 µM), for the others: at the top dose activity change, negative = inhibition, actives largely listed as inhibitors; hit rate 4.4% among 360,000; AID 504333; further: on the % scale 0 is the no-effect control and ±100 the full control effect; nearly all actives have a fitted effect of over 60% in size
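Complex of BAZ2B and biotin-H3K14Ac (50 nM apiece) forms over 30 min at RT, then faces library compounds up to 110 uM for another 30 min; AlphaScreen beads added, 20 min dark incubation, luminescence read.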
Starred values were filed as active, the others as inactive; [ ] = another dose, or the depositor's remark. The call rests on the fitted dose curve; in most records, active means well fitted inhibition curve with a large enough effect; inconclusive means small, poorly fitted or top-dose-only effect; inactive means no such curve, though single readings can be large or run the other way. Potency means the concentration at half of the fitted maximal effect.

How did CCOc1ccc(N=CC2=C(O)CC(c3ccco3)CC2=O)cc1 (centres undefined) do in these assays?
JMJD2A Tudor inh: -10%; HP1b binding inh: 0%; L3MBTL1 block: -5%; G9a inh: 4%[59 µM]; BAZ2B inh: -1%

How did CC1=CC(C)C(C[N+]2(C)CCCCC2)C(C)C1 (centres undefined) do in these assays?
JMJD2A Tudor inh: -1%; HP1b binding inh: -4%; L3MBTL1 block: 7%; G9a inh: 25µM*; BAZ2B inh: inconclusive

How did COc1ccc(NC(=O)N2CC3(CCN(C(=O)c4ccco4)CC3)C2)cc1 do in these assays?
G9a inh: 8%[12.7 µM]

How did Cc1sc2ncnc(SCC(=O)NC(=O)c3cccn3C)c2c1C do in these assays?
JMJD2A Tudor inh: -25%; HP1b binding inh: 4%; G9a inh: 32µM*; BAZ2B inh: -21%

What do the screens show for `OC(CNC1Cc2ccccc2C1)COc1ccc(Cl)cc1` (centres undefined)?
JMJD2A Tudor inh: -4%; HP1b binding inh: 30%; G9a inh: -28%; BAZ2B inh: -4%

How did Cc1ccc(N2CC(NC(=O)c3ccc(S(=O)(=O)N4CCCC4)cc3)CC2=O)cc1 (centres undefined) do in these assays?
JMJD2A Tudor inh: -21%; HP1b binding inh: 0%; G9a inh: 5%[59 µM]; BAZ2B inh: -12%

How did O=C(c1ccc(CS(=O)c2ccccc2Cl)o1)N1CCN(c2ccccn2)CC1 (centres undefined) do in these assays?
JMJD2A Tudor inh: -4%; HP1b binding inh: 46%; G9a inh: 89µM*; BAZ2B inh: -15%

What do the screens show for `CCCOCc1cc(CN2CCN(c3ccccc3OC)CC2)c(O)c2ncccc12`?
JMJD2A Tudor inh: 20µM*; HP1b binding inh: -14%; G9a inh: inconclusive; BAZ2B inh: 4.5µM*

How did CCSC1=C(C#N)C(c2cccc(OC)c2)CC(=O)N1 (centres undefined) do in these assays?
JMJD2A Tudor inh: -18%; HP1b binding inh: 20%; L3MBTL1 block: -4%; G9a inh: inconclusive; BAZ2B inh: -1%

What do the screens show for `COc1ccc2cc(C(=O)NCc3ccccc3)c(=O)oc2c1`?
JMJD2A Tudor inh: 15%; HP1b binding inh: 42%; BAZ2B inh: -5%

What do the screens show for `Cc1c(C(=O)OCC(C)C)[nH]c2c1C(=O)CC(c1ccco1)C2` (centres undefined)?
JMJD2A Tudor inh: inconclusive; HP1b binding inh: 18%; L3MBTL1 block: inconclusive; G9a inh: 40µM*; BAZ2B inh: 50µM*

Results for CC(C)(C)NC(=O)C(=O)NNC(=O)c1cccc(F)c1 ?
JMJD2A Tudor inh: 10µM*; HP1b binding inh: 2%; G9a inh: 9%; BAZ2B inh: inconclusive

Results for Cc1cn2c(=O)cc(COC(=O)c3cccc(NC(=O)C(C)Oc4ccccc4)c3)nc2s1 (centres undefined) ?
JMJD2A Tudor inh: -15%; HP1b binding inh: 11%; G9a inh: 23%[59 µM]; BAZ2B inh: -5%

Results for CC1C(=O)N2CCCc3cc(S(=O)(=O)N4CCC(C(N)=O)CC4)cc1c32 (centres undefined) ?
JMJD2A Tudor inh: -13%; HP1b binding inh: 61%; G9a inh: 13µM*; BAZ2B inh: inconclusive

What do the screens show for `COc1ccc(CCNC(=O)c2ccc3c(c2)nc2n3CCOC2)cc1OC`?
JMJD2A Tudor inh: 11%; HP1b binding inh: 29%[57 µM]; G9a inh: 9%[59 µM]; BAZ2B inh: 2%

Results for COc1ccccc1NC(=O)Cn1cc(S(=O)(=O)Cc2ccccc2)c2ccccc21 ?
JMJD2A Tudor inh: -23%; HP1b binding inh: 8%; G9a inh: inconclusive; BAZ2B inh: -27%

How did COc1cccc(/C=C2/C(=O)NN(c3ccc(F)cc3)C2=O)c1 do in these assays?
JMJD2A Tudor inh: -19%; HP1b binding inh: -27%; G9a inh: 45µM*; BAZ2B inh: -17%

What do the screens show for `CC(=O)c1nn(-c2ccc(OC(F)(F)F)cc2)nc1Nc1ccc(Cl)cc1`?
JMJD2A Tudor inh: -10%; HP1b binding inh: 20%; G9a inh: -3%[59 µM]; BAZ2B inh: 3%

What do the screens show for `COc1cc(CN2CCN(c3ccccc3C)CC2)cc([N+](=O)[O-])c1O`?
JMJD2A Tudor inh: 4µM*; HP1b binding inh: inconclusive; L3MBTL1 block: -13%; G9a inh: 79µM*; BAZ2B inh: inconclusive

What do the screens show for `Cc1ccc(/C=N\NC(=O)c2cncc(Br)c2)o1`?
JMJD2A Tudor inh: -14%; HP1b binding inh: 29%; L3MBTL1 block: 14%; G9a inh: 50µM*; BAZ2B inh: -4%

From PubChem BioAssay
